The values below come from PubChem BioAssay.

In assay [1] the test system is Wnt5a (protein binding on small-molecule microarray). The assay can be described thus: Wnt5a binders on small-molecule microarray, primary screen, biophysical, 635/667 nm fluorescence (AID 1142).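 Further: fluorescence read at 667 nm with signal to noise per printed feature.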 Conditions: 635 nm fluorescence, higher = more signal.
A short description of assay [2]: cell viability in Huh7 cells, primary screen, cytotoxicity control for HCV replication inhibitor project, CellTiter-Glo luminescence, basal, 48 h (AID 1143).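 Further: Huh7 hepatoma cells carrying a hepatitis C replication reporter with no stimulus; test concentration not given here.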 Conditions: Huh7 HCV replicon, higher = more signal, called active from +8 up or from −8 down. (ATP-based viability assays read luminescence as a measure of living cells.)
Assay [3] is described as follows: P. aeruginosa biofilm formation inhibitors, primary screen, PAO1 strain, BacTiter-Glo luminescence, LB-PBS (AID 1144). Conditions: 12 h, higher = more signal.
A short description of assay [4]: CREB reporter modulators without forskolin, primary screen, cell-based, PC12, CRE-LacZ reporter, unstimulated (AID 1145). Conditions: no forskolin, luminescence, 4.5 h, higher = more signal, called active from +8 up or from −8 down.
Assay [5] is described as follows: CREB reporter modulators under forskolin, primary screen, cell-based, PC12, CRE-LacZ reporter, forskolin-stimulated (AID 1146).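 Further: PC12 cells with 6xCRE LacZ reporter stimulated by forskolin 10 µM; beta-galactosidase reporter signal reflecting CREB driven transcription.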 Conditions: luminescence, 4.5 h, higher = more signal, called active from +8 up or from −8 down.
Assay [6] concerns the target Streptavidin (Streptomyces avidinii) (UniProt P22629). The assay can be described thus: streptavidin binders on small-molecule microarray, primary screen, artefact control for SMM compound annotation, biophysical, 635/667 nm fluorescence (AID 1147).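 Further: signal reflects streptavidin binding to arrayed compounds as a control protein.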 Conditions: streptavidin binding, higher = more signal.
Assay [7] can be described thus: small-molecule binders of probe aInhba, primary screen, biochemical, small-molecule microarray, 635/667 nm fluorescence (AID 1148).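 Further: score merges 667nm spot fluorescence with signal-to-noise for antibody binding to printed compounds.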 Conditions: higher = more signal.
The target of assay [8] is Torsin-1A (Homo sapiens) (UniProt O14656). The assay can be described thus: torsin A binders from cell lysate, primary screen, small-molecule microarray, wild-type, 635/667 nm (AID 1149). Conditions: COS7 hTOR1A-WT lysate, 635 nm fluorescence, higher = more signal.
Torsin-1A (Homo sapiens), sequence (O14656 whole entry, looked up): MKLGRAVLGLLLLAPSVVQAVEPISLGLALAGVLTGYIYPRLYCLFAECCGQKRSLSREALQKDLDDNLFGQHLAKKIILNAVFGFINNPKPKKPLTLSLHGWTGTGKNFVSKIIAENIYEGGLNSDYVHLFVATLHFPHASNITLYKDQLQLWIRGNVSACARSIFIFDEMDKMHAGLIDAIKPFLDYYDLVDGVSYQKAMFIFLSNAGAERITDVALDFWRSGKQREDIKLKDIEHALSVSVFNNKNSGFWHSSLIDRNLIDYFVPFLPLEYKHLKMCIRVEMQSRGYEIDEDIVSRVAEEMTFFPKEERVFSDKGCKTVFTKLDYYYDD
Assay [9] shares this target. The assay can be described thus: small-molecule binders of mutant TOR1A in lysate, primary screen, cell lysate, small-molecule microarray, COS7 lysate, 635/667 nm fluorescence (AID 1150).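 Further: score pools 667 nm emission and signal to noise measuring lysate protein binding.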 Conditions: COS7 hTOR1A mutant lysate, 635 nm fluorescence, higher = more signal.
Assay [10] deals with Sonic hedgehog protein (Shh). The assay can be described thus: small-molecule binders of Shh protein, primary screen, biochemical, small-molecule microarray, 635/667 nm fluorescence (AID 1151).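 Further: Shh protein binding to compounds spotted on small-molecule microarray slides; score combines spot fluorescence intensity with signal-to-noise across triplicate slides.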 Conditions: small-molecule microarray binding, 635 nm fluorescence; higher = more signal.
Assay [11] can be described thus: E. coli DRC41 culture turbidity changes, primary screen, E. coli filamentation inducer project, strain DRC41, OD650, 48 h (AID 1152).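 Further: E. coli MC1000 strain DRC41 lacking acrAB efflux pump and sulA.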 Conditions: E. coli DRC41 (acrAB sulA), higher = more signal, called active from +8 up or from −8 down.
Assay [12] in a line: small-molecule binders of probe aLefty1, primary screen, biochemical, small-molecule microarray, 635/667 nm fluorescence (AID 1153).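 Further: score merges spot fluorescence with signal-to-noise ratio from the scanned slide images.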 Conditions: higher = more signal.
A short description of assay [13]: PSAC antagonists in infected red cells, primary screen, cell-based, P. falciparum Indochina, OD700, 1 h (AID 1154). Conditions: P. falciparum Indochina infected RBC osmotic lysis, higher = more signal, called active from +8 up or from −8 down.
A short description of assay [14]: PSAC antagonists in infected red cells, primary screen, cell-based, P. falciparum Indochina, OD700, 2 h (AID 1155).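 Further: lysis reports solute entry through the parasite surface anion channel PSAC; channel blockers reduce lysis of infected cells.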 Conditions: P. falciparum Indochina infected erythrocytes, osmotic lysis OD700; higher = more signal, called active from +8 up or from −8 down.
Assay [15] can be described thus: osmotic lysis modulators in infected erythrocytes, primary screen, PSAC antagonist project, cell-based, P. falciparum Indochina, OD700, 3 h (AID 1156). Conditions: higher = more signal, called active from +8 up or from −8 down.
The nature of assay [16]: PSAC antagonists in infected red cells, primary screen, cell-based, P. falciparum Indochina, OD700, 18 h (AID 1157). Conditions: P. falciparum Indochina infected erythrocytes, osmotic lysis OD700, 18 h; higher = more signal, called active from +8 up or from −8 down.
A short description of assay [17]: modulators of S6 phosphorylation in cells, primary screen, cell-based, A549, cytoblot, luminescence, serum-stimulated (AID 1158).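 Further: serum-stimulated A549 lung adenocarcinoma cells; signal is phosphorylated S6 detected by cytoblot immunostaining with HRP secondary.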 Conditions: A549 phospho-S6 cytoblot, 5 h, higher = more signal.
Assay [18] deals with NADPH oxidase 2 (Homo sapiens) (UniProt P04839). The assay can be described thus: NOX2-dependent H2O2 signal modulators, primary screen, NOX inhibitor project, cell-based, HEK293-NOX2, PMA-stimulated, Amplex Red fluorescence (AID 1159). Further: test concentration not given here. Conditions: 45 min, higher = more signal, called active from +8 up or from −8 down.
NADPH oxidase 2 (Homo sapiens), sequence (P04839 whole entry, looked up): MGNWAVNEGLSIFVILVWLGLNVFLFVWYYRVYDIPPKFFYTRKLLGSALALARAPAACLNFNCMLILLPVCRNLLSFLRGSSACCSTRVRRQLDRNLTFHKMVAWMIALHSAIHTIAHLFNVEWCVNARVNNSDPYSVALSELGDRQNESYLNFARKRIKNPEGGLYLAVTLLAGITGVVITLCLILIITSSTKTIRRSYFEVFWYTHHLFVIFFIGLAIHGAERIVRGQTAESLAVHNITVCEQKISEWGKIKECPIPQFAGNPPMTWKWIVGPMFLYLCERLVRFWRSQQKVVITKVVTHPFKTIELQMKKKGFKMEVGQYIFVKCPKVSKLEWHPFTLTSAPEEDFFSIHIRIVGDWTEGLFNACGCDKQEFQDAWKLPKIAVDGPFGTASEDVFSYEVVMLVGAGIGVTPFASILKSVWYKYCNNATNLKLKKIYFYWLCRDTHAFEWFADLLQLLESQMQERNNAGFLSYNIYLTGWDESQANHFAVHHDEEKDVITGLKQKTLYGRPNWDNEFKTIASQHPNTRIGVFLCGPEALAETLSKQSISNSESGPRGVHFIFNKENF
For assay [19], the target named is NADPH oxidase 4 (Homo sapiens) (UniProt Q9NPH5). The assay can be described thus: NOX4-dependent H2O2 signal modulators, primary screen, NOX inhibitor project, cell-based, HEK293-NOX4, tetracycline-induced, Amplex Red fluorescence (AID 1160). Conditions: 45 min, higher = more signal, called active from +8 up or from −8 down.
NADPH oxidase 4 (Homo sapiens), sequence (Q9NPH5 whole entry, looked up): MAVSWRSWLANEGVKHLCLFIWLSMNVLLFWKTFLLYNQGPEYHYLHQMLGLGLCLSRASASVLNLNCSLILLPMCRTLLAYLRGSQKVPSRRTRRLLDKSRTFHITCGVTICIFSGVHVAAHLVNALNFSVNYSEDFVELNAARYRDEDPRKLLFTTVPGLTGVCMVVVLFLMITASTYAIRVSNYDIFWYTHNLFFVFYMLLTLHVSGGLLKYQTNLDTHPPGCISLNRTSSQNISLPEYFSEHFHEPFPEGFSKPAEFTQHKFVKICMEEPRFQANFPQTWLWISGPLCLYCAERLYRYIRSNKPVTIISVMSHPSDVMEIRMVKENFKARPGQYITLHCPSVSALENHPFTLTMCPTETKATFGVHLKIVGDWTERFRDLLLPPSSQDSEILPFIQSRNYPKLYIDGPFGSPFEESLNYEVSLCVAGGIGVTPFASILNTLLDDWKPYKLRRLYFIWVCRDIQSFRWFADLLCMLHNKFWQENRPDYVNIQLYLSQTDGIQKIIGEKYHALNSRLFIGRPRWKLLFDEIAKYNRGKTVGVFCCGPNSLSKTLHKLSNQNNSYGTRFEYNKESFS
Assay [20] has as its target NADPH oxidase 5 (Homo sapiens) (UniProt Q96PH1). The assay is described as follows: NOX5-dependent H2O2 signal modulators, primary screen, NOX inhibitor project, cell-based, HEK293-NOX5, Amplex Red fluorescence (AID 1161). Conditions: HEK293-NOX5, ionomycin, 45 min, higher = more signal.

Each structure is given as a SMILES string. The source made the active and inactive calls. Unless noted, how the calls were made is not given here.

NADPH oxidase 5 (Homo sapiens), sequence (Q96PH1 whole entry, looked up): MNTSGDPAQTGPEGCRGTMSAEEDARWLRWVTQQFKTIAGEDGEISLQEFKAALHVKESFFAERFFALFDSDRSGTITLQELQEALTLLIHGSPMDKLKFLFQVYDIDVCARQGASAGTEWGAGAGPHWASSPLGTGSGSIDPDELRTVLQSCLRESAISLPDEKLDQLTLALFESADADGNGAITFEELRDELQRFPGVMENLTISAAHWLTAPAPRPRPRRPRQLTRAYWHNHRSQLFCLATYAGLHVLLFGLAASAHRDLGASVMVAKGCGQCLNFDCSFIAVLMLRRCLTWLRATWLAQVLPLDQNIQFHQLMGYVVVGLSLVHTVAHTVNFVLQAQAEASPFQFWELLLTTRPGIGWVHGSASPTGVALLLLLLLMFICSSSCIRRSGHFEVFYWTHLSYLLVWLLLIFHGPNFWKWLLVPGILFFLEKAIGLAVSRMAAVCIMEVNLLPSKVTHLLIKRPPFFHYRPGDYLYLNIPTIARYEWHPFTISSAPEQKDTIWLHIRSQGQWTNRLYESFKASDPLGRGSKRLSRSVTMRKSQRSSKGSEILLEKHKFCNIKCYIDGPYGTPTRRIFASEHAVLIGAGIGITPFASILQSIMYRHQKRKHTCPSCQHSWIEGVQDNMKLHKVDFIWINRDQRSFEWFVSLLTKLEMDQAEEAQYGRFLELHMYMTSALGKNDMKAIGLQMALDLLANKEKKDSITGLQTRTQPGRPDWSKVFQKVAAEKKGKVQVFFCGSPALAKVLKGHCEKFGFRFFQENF
Streptavidin (Streptomyces avidinii), sequence (P22629 whole entry, looked up): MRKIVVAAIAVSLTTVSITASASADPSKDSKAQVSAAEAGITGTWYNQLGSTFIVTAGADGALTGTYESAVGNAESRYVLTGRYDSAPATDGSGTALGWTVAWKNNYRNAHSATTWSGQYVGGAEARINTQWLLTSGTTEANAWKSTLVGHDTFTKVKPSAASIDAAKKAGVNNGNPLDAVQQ

Consider `CCCCC(=C=CC[C@@H](O)c1cccc(OCCO)c1)C[C@@H](O)c1ccccn1`, for which the composite z-score in [1] is 0.252; in [6], 1.5; in assay [7], -0.0331; with Torsin-1A (Homo sapiens) [8] it was 1.67; with Torsin-1A (Homo sapiens) [9], 0.416; in assay [10], 1.86. The same compound yielded a composite z-score in assay [12] of -0.147. Also, the z-score was -0.19 (inactive) in assay [2]; -1.15 (inactive) in assay [3]; -0.102 (inactive) in [4]; 0.786 (inactive) in [5]; 0.158 (inactive) in [11]; 14 (active) in assay [13]. For the same compound, the z-score in assay [14] was 1.33 (inactive); in assay [15], 0.375 (inactive); in [16] it was 0.504 (inactive); in assay [17] it was -0.0848; in assay [18] it was -1.68 (inactive); in assay [19], -0.544 (inactive). Moreover, the z-score in [20] was -1.46.

As to `CCOC(=O)C[C@H]1[C@H](OC(=O)c2ccc(-c3ccccc3)cc2)[C@@H](NC(=O)c2ccccc2)c2cc(OCCCO)ccc2N1C(=O)c1ccc2ccccc2n1`, the composite z-score in [1] is 0.278; in assay [6] it was 0.255; in assay [7] it was 0.368; with Torsin-1A (Homo sapiens) [8], 0.181; with Torsin-1A (Homo sapiens) [9], 0.757; in [10], -0.0315. The same compound registered a composite z-score in assay [12] of 0.119. Besides, the z-score was 0.775 (inactive) in assay [2]; 0.577 (inactive) in assay [3]; -0.882 (inactive) in assay [4]; -0.127 (inactive) in assay [5]; -0.734 (inactive) in assay [11]; 2.19 (inactive) in assay [13]. For the same compound, the z-score in assay [14] is -0.0981 (inactive); in assay [15], -0.735 (inactive); in assay [16], -0.11 (inactive); in [17], -0.488; in [18], 0.0548 (inactive); in [19] it was 1.41 (inactive). In addition, in assay [20], the z-score is 1.81.

As to `CCCCN1CC=CC23O[C@@H]4/C=C\CCCOC(=O)C4[C@H]2C(=O)N(CCCO)[C@@H]3C1=O` (stereo not given in full), the composite z-score in [1] is -0.311; in assay [6], -1.3; in assay [7], -0.105; with Torsin-1A (Homo sapiens) [8] it was -1.36; in the assay with Torsin-1A (Homo sapiens) [9] it was -1.64; in [10], -0.0567. In [12], this compound gave a composite z-score of 0.0927. Further, the z-score was 0.275 (inactive) in assay [2]; 0.0302 (inactive) in assay [3]; -0.0778 (inactive) in assay [4]; 0.241 (inactive) in assay [5]; -0.0884 (inactive) in assay [11]; 0.897 (inactive) in [13]. Further, the z-score in [14] was 0.611 (inactive); in assay [15] it was -0.746 (inactive); in assay [16], 0.0888 (inactive); in [17], -0.207; in assay [18], 1.59 (inactive); in [19] it was 0.593 (inactive). In addition, in [20], the z-score stood at 2.02.

For the compound `CCCCC(=C=CC[C@@H](O)c1ccc(CO)o1)CCO`, the composite z-score was 0.136 in assay [1]; -0.419 in assay [6]; 0.185 in assay [7]; 0.867 with Torsin-1A (Homo sapiens) [8]; 0.359 with Torsin-1A (Homo sapiens) [9]; 1.37 in assay [10]. In addition, the composite z-score in assay [12] stood at 0.459. Moreover, the z-score is -0.0181 (inactive) in assay [2]; -0.748 (inactive) in [3]; 2.69 (inactive) in assay [4]; -1.19 (inactive) in assay [5]; 0.702 (inactive) in [11]; 2.3 (inactive) in assay [13]. The z-score in assay [14] was 0.631 (inactive); in [15], 0.399 (inactive); in assay [16], 0.208 (inactive); in assay [17] it was 0.126; in assay [18], 2.35 (inactive); in [19], 1.49 (inactive). This compound gave a z-score in assay [20] of 1.3.

As to `COC(=O)c1c(CC[C@@H](CO)NC(=O)N[C@@H](Cc2ccccc2)Cn2cc(-c3ccccn3)nn2)oc(C(=O)N2CCOCC2)c1C(=O)OC`, the composite z-score in assay [1] was -0.216; in assay [6] it was -0.0372; in assay [7], 0.0184; in the assay with Torsin-1A (Homo sapiens) [8], -0.481; in the assay with Torsin-1A (Homo sapiens) [9], 0.182; in assay [10] it was 1.72. The compound further gave a composite z-score in assay [12] of 0.149. Further, the z-score in assay [2] was -0.625 (inactive); in [3], -0.301 (inactive); in assay [4], 0.498 (inactive); in assay [5], -0.248 (inactive); in assay [11], -0.55 (inactive); in assay [13] it was 0.179 (inactive). For the same compound, the z-score in assay [14] was 0.571 (inactive); in assay [15], 0.521 (inactive); in assay [16], 0.729 (inactive); in assay [17], 0.291; in assay [18] it was -1.76 (inactive); in [19], -0.4 (inactive). In assay [20], the z-score is -1.88.

`COC(=O)[C@@]1(Cc2ccccc2)[C@H]2c3cc(C(=O)N4CCCC4)n(Cc4c(CO)[nH]cc(C)c4=O)c3C[C@H]2CN1C(=O)c1ccccc1`: the composite z-score in [1] was 0.652; in [6] it was 1.01; in [7] it was -0.101; with Torsin-1A (Homo sapiens) [8], 0.4; with Torsin-1A (Homo sapiens) [9], 0.491; in assay [10], -0.547. In assay [12], the composite z-score was -0.0971. Moreover, the z-score is 0.0519 (inactive) in assay [2]; -0.0914 (inactive) in assay [3]; 0.0109 (inactive) in assay [4]; 0.473 (inactive) in [5]; -1.73 (inactive) in assay [11]; 0.315 (inactive) in [13]. Further, the z-score in assay [14] was 0.32 (inactive); in assay [15], 1.27 (inactive); in assay [16] it was 0.397 (inactive); in assay [17], -0.289; in assay [18] it was 0.562 (inactive); in assay [19] it was -0.976 (inactive). In assay [20], this compound registered a z-score of -2.9.

Regarding `O=C1C2C=CC(C(O)c3cc(C(F)(F)F)cc(C(F)(F)F)c3)N(Nc3ccccc3)C2C(=O)N1c1ccccc1` (stereo not given), the composite z-score in [1] was 0.0943; in assay [6] it was -0.374; in assay [7], -0.0136; with Torsin-1A (Homo sapiens) [8] it was 0.702; in the assay with Torsin-1A (Homo sapiens) [9], 1.18; in assay [10], -0.857. In addition, the composite z-score in assay [12] was 0.345. Also, the z-score in assay [2] is -1.01 (inactive); in [3], -1.35 (inactive); in assay [4] it was -0.326 (inactive); in assay [5] it was 0.501 (inactive); in assay [11], -0.355 (inactive); in assay [13], 4.95 (inactive). For the same compound, the z-score was 2.77 (inactive) in [14]; -2.01 (inactive) in assay [15]; 2.64 (inactive) in assay [16]; -0.62 in [17]; 0.376 (inactive) in assay [18]; -4.65 (inactive) in assay [19]. In assay [20], this compound displayed a z-score of -1.33.

For the compound `C[N+](C)(C)CCCC[C@@H]1NC(=O)[C@H]2C[C@@H](C(=O)NCCCCCCNC(=O)CS)[C@@H](c3ccc(O)cc3)N2C1=O`, the composite z-score in assay [1] was -0.195; in assay [6], -1.48; in assay [7], -0.024; with Torsin-1A (Homo sapiens) [8] it was 2.12; with Torsin-1A (Homo sapiens) [9], 1.3; in assay [10] it was 0.801. Besides, the composite z-score in [12] is -0.299. Further, the z-score was -0.798 (inactive) in assay [2]; -0.15 (inactive) in [3]; -0.947 (inactive) in assay [4]; -0.549 (inactive) in assay [5]; -0.265 (inactive) in [11]; 1.24 (inactive) in assay [13]. Further, the z-score in assay [14] was 0.193 (inactive); in assay [15] it was 1.12 (inactive); in [16] it was 0.0061 (inactive); in [17], -0.409; in [18], 0.518 (inactive); in [19] it was 0.507 (inactive). In addition, the z-score in assay [20] stood at 0.936.
